This is a sample that favours compounds with a hit; in the whole collection about 4.2% have one here.
Wnt bcat act = Wnt/beta-catenin pathway activators, primary screen, cell-based, plate reader, single point; Wnt/beta-catenin reporter cell assay, activator; activation, % at 9.35 µM; 1.2% of 300,000 active; AID 743398, 2014; in the data active = activation above about 30%, passing the limit was not always enough; inconclusive = no clear call, values can overlap the other calls;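 note: 0% = neutral control wells and 100% = positive control wells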
ssDAF-12 act = S. stercoralis DAF-12 nuclear receptor activators, primary screen, cell-based, luminescence, HEK293, GRIP1 co-expression, lit1-tk-luc. Nuclear hormone receptor DAF-12 (Strongyloides stercoralis). HEK293 ssDAF-12/GRIP1 lit1-tk-luc reporter; % of 3 µM dafachronic acid response. activation, % at 6.8 µM. 1% of 370,000 active;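 active = activation above the mean over all tested compounds plus 3 SD, cut at about 0.9% in these data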;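 note: 0% = DMSO-only wells and 100% = 3 µM delta7-dafachronic acid wells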
esBAF inh = Bmi1 luciferase reporter increase in mESCs, primary screen, esBAF inhibitor project, mouse ES cells, Bmi1 luciferase knock-in, single point; 24 h; 100% = twice the neutral-well signal; reporter increase, % at 12.5 µM; 2% of 350,000 active; in the data active = activation above about 40%; inconclusive = no clear call, values can overlap the other calls;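 note: 0% = median of the plate's neutral control wells and 100% = double that signal; a rise in the Bmi1 reporter signal indicates esBAF inhibition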
DAX1 inh = DAX1 (NR0B1) inhibitors on StAR promoter, primary screen, cell-based, luminescence, SF-1 (NR5A1), full-length DAX-1 | HEK293T StAR-luciferase reporter, SF-1/DAX-1 repression relief | inhibition, % at 6.8 µM | 1.1% of 370,000 active;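 active = inhibition above the mean over all tested compounds plus 3 SD, cut at about 3.6% in these data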;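 note: 0% = DAX-1 cells with DMSO and 100% = cells lacking DAX-1 with DMSO; higher inhibition means more luminescence from relief of DAX-1 repression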
hcDAF12 agonist = H. contortus DAF-12 nuclear receptor activators, primary screen, cell-based, luminescence, HEK293, lit1-tk-luc reporter | HEK293 hcDAF-12 lit1-tk-luc reporter; 0% DMSO, 100% Δ7-dafachronic acid | activation, % at 6.8 µM | 1.4% of 370,000 active | AID 652067, 2013;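 active = activation above the mean of all tested compounds plus 3 SD, cut at about 5.5% in these data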;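 note: 100% = response to 3 µM Δ7-dafachronic acid high control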
hgDAF-12 ag = H. glycines DAF-12 receptor agonists, primary screen, cell-based, luminescence, HEK293, GAL4 fusion, UAS-luciferase; activation, % at 6.8 µM; Nuclear hormone receptor DAF-12 (Heterodera glycines), GAL4 fusion; AID 687014, 2013; HEK293 GAL4-hgDAF12 UAS-luciferase reporter, agonist luminescence; normalized to butyrate control; 1.8% of 370,000 active;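 active = activation above a cutoff set at the mean of all screened compounds plus 3 SD, cut at about 10% in these data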;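 note: 0% = DMSO wells and 100% = sodium butyrate wells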
* = called active by the depositor; ? = inconclusive; nt = not tested or not shown; ! = a repeat was not active.

SMILES	Wnt bcat act	ssDAF-12 act	esBAF inh	DAX1 inh	hcDAF12 agonist	hgDAF-12 ag
CNC(=O)c1c(Cl)cnn1-c1ccc(C)cc1	12	0	nt	2	3	12*
O=C(CCN1CCCCC1)N[C@@H]1CC[C@@H](CCNS(=O)(=O)c2ccc(Cl)cc2)O[C@@H]1CO	nt	nt	-1	nt	nt	nt
CNC(=O)c1cc2c(cn1)[nH]c1ccccc12	16	0	37	3.7*	1	6
C/C(N)=C(/C#N)C(=O)CSc1nnc(Nc2cccc(C)c2C)s1	14	0	86*!	1	1	3
CSCCC(c1nc2ccccc2[nH]1)n1c(/C=C/c2ccc(F)c(F)c2)nc2ccccc21 (stereo not given)	26	0.9*	nt	3	3	8
COc1ccc(NC(=O)N2CCCC(c3nc(-c4ccc(OC)cc4)no3)C2)cc1 (stereo not given)	20	-2	21	-1	-1	4
CC(CNC(=O)COC(=O)c1cccs1)c1ccccc1 (stereo not given)	-3	-1	-10	-2	0	1
CNC(=O)CC1C(=O)N(c2ccc(Cl)cc2)C(=S)N1NC(=O)c1cccc(F)c1 (stereo not given)	2	0	7	0	0	3
Cc1c(NC(=O)c2ccc(NS(=O)(=O)c3ccc(F)c(F)c3)cc2)c(=O)n(-c2ccccc2)n1C	0	-1	-7	3.7*	-1	1
Cc1ccnc(NS(=O)(=O)c2ccc(N3C(=O)Nc4ccccc4N3O)cc2)c1	5	-1	6	1	1	0
O=C(C[C@@H]1CC[C@H]2[C@@H](COC[C@H](O)CN2C(=O)Nc2cccc(Cl)c2)O1)NCCCN1CCOCC1	nt	nt	0	nt	nt	nt
CC=Cc1ccc2n(c1=O)C[C@@H]1[C@@H](CO)[C@H](C(=O)NCC)[C@H]2N1Cc1nccs1 (mixture of isomers)	nt	nt	-2	nt	nt	nt
COc1cccc(/C=C/C(=O)OCC(=O)N2CCCC2)c1OC	5	-1	8	4.4*	0	3
Cc1cc(NC(=O)C(C)C)ncc1NC(=O)c1ccco1	0	-1	7	0	0	1
COc1ccc(N2CC(O)=C(c3nc(-c4ccc(Cl)cc4)cs3)C2=N)cc1	-3	0	nt	1	1	12*
O=C(N/N=C/c1ccc([N+](=O)[O-])cc1)c1cccs1	38*	0	nt	1	-1	3
O=C(O)CSc1nnc(-c2ccc3c(c2)OCO3)o1	-1	0	7	0	1	3
Cc1ccc2c(c1)sc1nc(=O)n(-c3ccc(Cl)cc3)c(=O)n12	nt	-1	23	0	-2	-1
COc1ccc(NC(=O)N(C)C[C@H]2Oc3ccc(NS(=O)(=O)c4ccc(Cl)cc4)cc3C(=O)N([C@H](C)CO)C[C@H]2C)cc1	nt	nt	-3	nt	nt	nt
CCC(=O)N=c1sc2c(OC)ccc(OC)c2n1C	3	-1	-5	1	1	-1
CCC(=O)Nc1ccc2c(c1)C(=O)N(C)C[C@@H](OC)[C@H](C)CN(CC1CCCCC1)[C@@H](C)CO2	nt	nt	5	nt	nt	nt
Cc1ccc(-c2cc(C(=O)NC3CCCC3)no2)cc1	29	0	39	3	2	13*
C[C@H](CO)N1C[C@H](C)[C@@H](CN(C)C(=O)Nc2ccccc2)Oc2ccc(NC(=O)Nc3cccc4ccccc34)cc2CC1=O	nt	nt	2	nt	nt	nt
Cc1ccc2[nH]cc(CCNC(=O)Nc3ccccc3)c2c1	nt	-2	-5	-1	-2	-3
COCC(=O)N[C@@H]1CC[C@H](CC(=O)NCc2ccc(Cl)cc2)O[C@H]1CO	nt	nt	-1	nt	nt	nt
SMILES	Wnt bcat act	ssDAF-12 act	esBAF inh	DAX1 inh	hcDAF12 agonist	hgDAF-12 ag
CN1C(=O)c2cc(NC(=O)C3CCCCC3)ccc2OC[C@@H]2O[C@H](CC(=O)NC3CCCC3)CC[C@H]21	nt	nt	3	nt	nt	nt
Cc1sc(NC(=O)C2CCCCC2)c(C#N)c1-c1ccccc1	42*	-1	93*	3	0	6
Cc1ccc(NC(=O)c2cnn(-c3ccccc3)c2C)cc1	22	1.1*	-23	2	4	11*
CCCNC(=O)c1cc2ccccc2c(=O)o1	2	-1	nt	0	-2	-4
O=C(NC1CCCCC1)c1cc(-c2ccc(F)cc2)on1	-3	0	59*	0	4	1
CC(=O)c1cc(C(=O)N2CCc3c([nH]c4ccccc34)C2CC(C)C)[nH]n1 (stereo not given)	0	0	4	1	3	1
C[C@@H]1CN([C@@H](C)CO)S(=O)(=O)c2ccc(C3=CCCC3)cc2O[C@H]1CN(C)Cc1ccccn1	nt	nt	-5	nt	nt	nt
CNC[C@H]1Oc2ncc(-c3ccccc3C)cc2C(=O)N([C@@H](C)CO)C[C@H]1C	nt	nt	3	nt	nt	nt
COC(=O)[C@H](CCSC)NC(=O)Cn1cnc(C(=O)Nc2ccc(C)c(C)c2)n1	2	-1	2	3	5.7*	11*
Cc1ccc(CNC(=O)Nc2cccs2)cc1	nt	-1	54*	0	1	9
Cc1ccc(C(=O)Nc2ccc(Cl)cc2C(F)(F)F)c(Cl)c1	14	-1	nt	0	0	13*
CCOc1ccc(NC(=O)/C(C#N)=C/c2cn(CC(=O)O)c3ccccc23)cc1	3	0	-5	0	3	-2
Cc1[nH]n(-c2ccccc2)c(=O)c1/C=N/N(C)c1ccccc1	14	1.8*	nt	0	3	0
O=C(N[C@@H]1CC[C@@H](CCNC(=O)c2cnccn2)O[C@@H]1CO)c1ccc2c(c1)OCO2	nt	nt	-1	nt	nt	nt
O=C(CSc1nnc(NC(=O)c2ccccc2F)s1)NCC1CCCO1 (stereo not given)	-1	-1	nt	3.8*	5	7
Cc1cccc2nc(CSc3nnc4ccccn34)cn12	nt	0	nt	4	5.8*	12*
Cn1c(-c2ccccc2Br)n[nH]c1=S	nt	-1	nt	0	5.6*	0
COc1ccc2c(-c3cc4ccc(OCc5ccc(F)cc5)cc4oc3=O)cc(=O)oc2c1	nt	-2	nt	0	0	1
CN(/C=C/C(=C\C=[N+](C)c1ccccc1)OCCCS(=O)(=O)[O-])c1ccccc1	0	1	-6	0	5.6*	-3

High-throughput results deposited in PubChem by several laboratories.
